# This is one part of a sample in which hits are shown more often than they occur.
# ST2 IL33 inh – inhibitors of human ST2 (IL1RL1) binding to IL-33; AlphaLISA ST2-Fc/biotin-IL-33 interaction, 1 h; inhibition, % for hits at 17 µM; actives 2.3% (n = 78,000); AID 1259354; in the data active means inhibition above about 30%
# Target sequence (Q01638 whole entry, looked up): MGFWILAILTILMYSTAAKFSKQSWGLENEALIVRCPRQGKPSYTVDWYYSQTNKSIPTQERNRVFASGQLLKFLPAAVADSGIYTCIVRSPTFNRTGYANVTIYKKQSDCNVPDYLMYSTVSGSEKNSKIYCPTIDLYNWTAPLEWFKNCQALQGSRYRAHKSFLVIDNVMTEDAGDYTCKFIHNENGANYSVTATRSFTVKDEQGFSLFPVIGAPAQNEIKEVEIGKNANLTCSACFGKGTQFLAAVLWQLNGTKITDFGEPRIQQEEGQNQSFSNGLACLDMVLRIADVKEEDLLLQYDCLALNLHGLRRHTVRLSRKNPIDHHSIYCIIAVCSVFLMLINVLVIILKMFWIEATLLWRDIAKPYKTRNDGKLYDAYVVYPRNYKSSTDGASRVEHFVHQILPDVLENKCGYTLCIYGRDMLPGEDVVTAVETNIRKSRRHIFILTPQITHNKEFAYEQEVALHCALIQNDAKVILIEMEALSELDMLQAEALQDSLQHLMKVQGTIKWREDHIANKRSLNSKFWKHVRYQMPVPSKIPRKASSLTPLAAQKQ
# * marks the source's active call; other numbers are inactive results; i = inactive; ! = not confirmed by another sample.
SMILES,ST2 IL33 inh
Nc1ncnc(N2CCCCCC2)c1[N+](=O)[O-],i
COc1ccccc1C(=O)Oc1ccc2c(=O)c(-c3ccccc3Cl)coc2c1,i
COc1ccc(NC2=CC(=NS(=O)(=O)c3ccc(Cl)cc3)c3ccccc3C2=O)cc1,93%*
CC1=CC(=NC(=NS(=O)(=O)c2ccc(C)cc2)c2ccccc2)C(C)=CC1=O,44%*
O=C1Nc2cc(Cl)c(Cl)cc2N(O)N1c1ccc([N+](=O)[O-])cc1,i
C=CCc1ccc(OCCOc2cc(C=O)ccc2OC)c(OC)c1,i
COc1cc(C=C2C(=O)OC(C)(C)OC2=O)cc(Cl)c1O,i
O=C(c1cn(CCN2CCOCC2)nn1)N1CCC(c2nc3ccccc3o2)CC1,i
O=c1c2cnn(-c3ccc(Cl)cc3)c2ncn1Cc1ccc(F)cc1,i
Cc1c(NC(=O)CC(C)C)cccc1-c1nc2ccccc2s1,i
COc1ccccc1NC1=CC(=NS(=O)(=O)c2cccs2)c2ccccc2C1=O,90%*
CN(C)c1ccc(CNc2ccc3c(c2)ncn3C)cc1,46%*!
Cc1ccc(C(=O)CN2C3=NCCCN3c3ccccc32)cc1,i
Cc1cc(NC(=O)NC(=O)c2ccc(C(F)(F)F)cc2)n[nH]1,i
COc1cc(CN2CCN(c3ncccn3)CC2)c([N+](=O)[O-])cc1OC,i
CC1=NN(c2ccc(Br)cc2)C(=O)/C1=C\c1ccc(N(C)C)c([N+](=O)[O-])c1,i
COc1ccccc1/C=C/C1=NC(=C\c2c(F)cccc2Cl)/C(=O)O1,i
Cn1c(C(O)(c2ccccc2)c2nc3ccccc3n2C)nc2ccccc21,i
Cc1ccc(Nc2cc(C)nc(Nc3ccc(NC(=O)CC(C)(C)C)cc3)n2)cc1,i
COc1cccc(Nc2nc3ccccc3nc2NS(=O)(=O)c2ccc(NC(C)=O)cc2)c1,37%*
O=[N+]([O-])c1cccc(C(=Nc2ccccc2)NO)c1,i
CC(=O)c1ccc(NC(=O)c2cc(-c3ccc4c(c3)OCO4)on2)cc1,31%*
COc1ccc(N=Cc2ccc(Oc3ccc([N+](=O)[O-])cc3[N+](=O)[O-])c(OC)c2)cc1,34%*
O=C(COc1ccc(Cl)cc1Cl)Nc1ccccc1I,i
COc1cccc2cc(C(=O)Nc3ccccc3)c(=Nc3cccc(C#N)c3)oc12,i
SMILES,ST2 IL33 inh
CCSC[C@H](N)C(=O)NCc1cnn2ccccc12,i
CN1CC(n2cnc(-c3ccccc3)c2-c2ccccc2C(=O)O)CCC1=O (configuration not stated),i
CCCCN(C)Cc1ccc([N+](=O)[O-])cc1,i
CC(=O)N(C1=C(N(C)C)C(=O)c2ccccc2C1=O)c1cccc(Cl)c1,31%*
COc1cc(OC)cc(C(=O)Nc2nc3ccc4sc(C)nc4c3s2)c1,i
NNc1ccc2c(Cl)cc(Cl)c(O)c2n1,35%*
Cc1cc(NC(=O)c2cc(-c3ccc4c(c3)OCO4)on2)nn1Cc1ccc(Cl)cc1,i
CCOC(=O)c1c(C)n(C)c2ccc(OC(=O)c3ccccc3Br)cc12,i
COc1cc2[nH]c(=O)n(CCCC(=O)N3CCOCC3)c(=O)c2cc1OC,i
COc1ccc(CCNc2oc(COc3ccc(OC)cc3)nc2C#N)cc1,36%*
COc1ccc(C(=O)Nc2ccc3nn(-c4ccc(Cl)cc4)nc3c2)cc1,37%*
O=C(CCS(=O)(=O)c1ccc(Br)s1)N1CCCc2ccccc21,i
CCCc1nc(C)cc(-c2cc(N)nc3[nH]ccc23)n1,i
COc1ccccc1N=Cc1c(O)ccc2oc3c(c12)CCCC3,31%*
N#C/C(=C\c1cccs1)c1nc(-c2ccc(Cl)cc2)cs1,46%*
CCCCC1(C)OC(=O)C(=Cc2ccc(N(CC)CC)cc2)C(=O)O1 (configuration not stated),33%*
Cn1c(=O)c2c(-c3ccccc3)n3ncccc3c2n(C)c1=O,i
O=C(Cn1nc(-c2ccccc2)ccc1=O)NCc1cccnc1,i
O=[N+]([O-])c1ccc(N2CCN(Cc3cccnc3)CC2)cc1,i
CCCCOc1ccc(/C=c2\sc3nc(=O)c(C)nn3c2=O)cc1,i
COCCn1cc(C(=O)NCCCN2CCCCCC2)c2c3ccccc3n(C)c2c1=O,i
Cc1cc2nc(-c3ccc(C)c(NC(=O)C(C)C)c3)oc2cc1C,i
Cc1cccc(OCC(=O)Nc2sc3c(c2C#N)CCC3)c1C,i
COc1ccc(C=C2C(=O)OC3(CCCCC3)OC2=O)cc1O,i
CC(=O)N1N=C(c2c(-c3ccccc3)c3cc(Cl)ccc3[nH]c2=O)CC1c1ccc(Cl)cc1 (configuration not stated),i
SMILES,ST2 IL33 inh
CCOC(=O)C1CCCN(C(=O)c2cn(CC(C)C)c(=O)c3cc(OC)c(OC)cc23)C1 (configuration not stated),i
CCOC(=O)C1(CCOC)CCN(Cc2ccc(N(C)c3ccccc3)cc2)CC1,i
CC1=C(C(=O)Nc2cccnc2)C(c2cccc(OCc3ccccc3)c2)n2ncnc2N1 (configuration not stated),i
O=C(CSc1ncnc2sc3c(c12)CCCC3)c1ccc2c(c1)OCO2,i
Nc1cc(C(=O)O)ccc1NC1CCCCC1,31%*
COc1ccccc1/C=C/C1=NC(=C\c2ccccc2)/C(=O)O1,38%*
COc1ccc(C2CC(c3ccccc3)=NN2C(=O)c2ccc(F)cc2)cc1 (configuration not stated),i
O=C(Nc1cccnc1Cl)c1nn2c(c1Cl)NC(c1ccco1)CC2C(F)(F)F (configuration not stated),i
COc1ccc(C2=NN3C(C2)c2ccccc2OC3c2ccco2)cc1 (configuration not stated),i
CC(C)(C)c1ccccc1OCC(=O)Nc1cccc(C(F)(F)F)c1,i
Cc1nc2c(c(N3CCN(c4cccc(Cl)c4Cl)CC3)n1)CNC2,i
Cc1csc(NC(=O)c2ccc(CN(C)CC(C)C)cc2)n1,i
O=C(CSc1ccc2nnc(-c3cccnc3)n2n1)N1CCCCC1c1ccc(F)cc1 (configuration not stated),i
O=C(Nc1ccccc1)C(Cc1c[nH]c2ccccc12)NC(=O)C(c1ccccc1)c1ccccc1 (configuration not stated),i
Cn1cc(/C=C2\C(=O)NN(c3ccccc3)C2=O)c2ccccc21,i
CSC1=N/C(=C\c2cc(Br)ccc2OCC(=O)O)C(=O)S1,i
Cc1c(Cl)cccc1Nc1nnc(Cc2ccccc2)c(=O)[nH]1,i
CCCCOc1ccc(/C=c2\sc3nc(-c4cccnc4)nn3c2=O)cc1OC,i
C#CCOC1(c2ccc(Cl)cc2)OC(=O)c2ccccc21 (configuration not stated),i
CCn1c(=O)c(C(=O)Nc2ccncc2)c(O)c2ccccc21,i
COc1ccc2cc3cc(C(=O)NCC4CCCO4)oc3nc2c1 (configuration not stated),i
Cc1ccc(-c2cc(C(=O)N(C)CCc3cnn(C)c3)cc(S(=O)(=O)N3CCOCC3)c2)s1,i
CCCCCCCCCCCCCc1cc(=O)c2ccccc2n1C,i
O=C(Cn1cnc2c(cnn2-c2ccccc2)c1=O)Nc1ccc(F)cc1F,i
Cc1ccc2[nH]c3c(c2c1)CCCC3=O,i
CN(CC(O)Cn1c2ccccc2c2ccccc21)S(=O)(=O)c1ccc(Br)cc1 (configuration not stated),i

# Screening data as filed in PubChem.
